Source: PubChem (National Center for Advancing Translational Sciences (NCATS))
PI5P4K alpha inh – inhibitors of human PI5P4K alpha; P48426; PI5P4Kalpha enzyme, ADP-Glo luminescence, 60 min; stronger effect = lower value; max response, %; 1.2% of 330,000 active; active = max response of -50% or lower; inconclusive = between -30% and -50%; inactive = -30% or higher; also: value at the top dose of about 77 µM
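Quantitative HTS of the MLSMR library against PI5P4Kalpha with substrate. ATP added last at 5 microM final; room temperature, 60 minutes. Remaining ATP depleted, ADP converted and read as luminescence.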
pAkt inh – Akt phosphorylation inhibition; Neuro2A IGF-stimulated pAkt S473 HTRF, 20 min; stronger effect = lower value; activity change, % for hits at 50 µM; 0.32% of 360,000 active; in the data active = activity change below about -80%; inconclusive = mostly about -51% to -80%
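Single-point screen (50 µM final compound) in Neuro2A cells stimulated 20 min with 6 nM IGF at 37 deg C. After lysis, Ser473-phosphorylated Akt read by HTRF (ex 330 nm, em 615/665 nm) as the 665/615 ratio.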
CtBP-E1A inh – blocks the CtBP interaction with E1A | AlphaScreen GST-E1A/His-CtBP binding, 1536-well; stronger effect = lower value | activity change, % (concentration not given with the values) | 0.49% of 340,000 active
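In 5 uL wells, 23 nL compound meets equimolar GST-E1A and His-CtBP (5X stock 125 nM each) for 2 h, 37 °C. Beads (5X, 50 ug/mL) then 1 h, 37 °C, dark.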
PI4K2A inh – blocks human PI4K2A kinase activity | purified PI4K2A, ADP-Glo luminescence, 1 h; stronger effect = lower value | activity change, negative = inhibition, % at 76.9 µM | 0.13% of 420,000 active | AID 1346378; in the data active = activity change below about -50%; inconclusive = mostly about -30% to -49%;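 also: -100% = wells without enzyme as full effect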
Target sequence (Q9BTU6 whole entry, looked up): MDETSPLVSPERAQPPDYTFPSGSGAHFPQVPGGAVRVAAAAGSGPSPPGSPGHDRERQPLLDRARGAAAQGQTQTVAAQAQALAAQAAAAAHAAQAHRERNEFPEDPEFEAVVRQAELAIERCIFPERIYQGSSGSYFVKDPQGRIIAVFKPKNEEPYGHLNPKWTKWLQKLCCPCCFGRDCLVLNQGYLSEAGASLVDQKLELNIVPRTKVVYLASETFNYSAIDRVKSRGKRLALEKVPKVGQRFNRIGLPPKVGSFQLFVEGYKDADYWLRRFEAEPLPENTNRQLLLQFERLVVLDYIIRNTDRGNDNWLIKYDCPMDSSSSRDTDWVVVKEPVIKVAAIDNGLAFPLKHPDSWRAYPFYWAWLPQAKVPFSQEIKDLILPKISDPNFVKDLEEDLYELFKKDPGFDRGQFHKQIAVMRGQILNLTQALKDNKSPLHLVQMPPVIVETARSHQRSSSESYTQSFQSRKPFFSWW
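ADP-Glo luminescence measured ADP generated by PI4K2A enzyme (4 ug/mL before mixing) with 1.2 mM PI substrate (pre-mix) and 300 microM ATP (pre-mix). Tris pH7.5 buffer with MgCl2, Triton X-100; 1 h reaction at ambient temperature.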
Six1-Eya2 blk – Six1/Eya2 interaction inhibition. AlphaScreen GST-Six1/His-Eya2 binding, biochemical; stronger effect = lower value. activity change, % (no concentration beside the values). 0.56% of 360,000 active
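Six1/Eya2 binding was read as AlphaScreen signal after compounds were pinned into GST-Six1 plus His-tagged Eya2 (5X stock 250/500 nM) in pH 8.0 Tris/NaCl/TCEP buffer, beads added, then incubated 1 h, 37 C, dark.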
Numbers without * were called inactive; i = inactive; ? = inconclusive; . = not tested or not shown; ! = not active in a repeat. Shown are actives, neighbours in structure and some others; about 1.8% of the full set was active somewhere. Rule as the data show it, unless noted: active = activity change below about -65%; inconclusive = mostly about -30% to -63%; inactive = weaker than that. Unless noted, % is scaled to controls: 0 for no effect and ±100 for the full control effect.

SMILES | PI5P4K alpha inh | pAkt inh | CtBP-E1A inh | PI4K2A inh | Six1-Eya2 blk
O=C(CSc1nnc(SCc2cccc3ccccc23)s1)Nc1ccc(C(=O)O)cc1 | -92.9* | i | 2.9 | -3.3 | -0.5
Cc1cc(C(=O)N/N=C/c2ccc(O)c(O)c2O)c(C)n1-c1ccccc1 | -62.0* | i | ? | -10.8 | ?
O=C(CCS(=O)(=O)c1nc(-c2cccs2)cc(C(F)(F)F)n1)Nc1ccc(OC(F)(F)F)cc1 | . | . | . | -68.4* | .
CCOC(=O)c1sc(NC(=O)CSc2n[nH]c(-c3ccccc3)n2)c(C#N)c1C | -54.8* | i | -11.5 | -5.9 | -11.2
Nc1nc(SCC(=O)NCC2CCCO2)[nH]c(=O)c1NC(=O)c1ccco1 (stereo unspecified) | 2.2 | i | 4.6 | 0.7 | 9.3
O=C(NN=Cc1ccccc1OC(F)F)c1ccc(NS(=O)(=O)c2cccs2)cc1 | -63.1* | i | ? | -1.9 | ?
CC(=O)Nc1cc(-c2cccc(N)c2)cn2c(-c3ccc(C(C)=O)cc3)cnc12 | ? | i | -6.1 | -16.0 | -13.6
N#Cc1ccc(C(=O)NC(=S)NC2CCCCC2)cc1 | -6.0 | i | -8.9 | -2.3 | -13.9
COc1ccc(-c2cc3nc(C)n(N)c(=O)c3s2)cc1 | -53.1* | i | . | -86.6* | 1.1
Nc1[nH]n(-c2ccccc2)c(=O)c1N=Nc1ccc2c(c1)OCCO2 | -4.8 | i | -0.1 | -0.9 | -68.7*
CCOC(=O)C1C(=O)NC(N2CCN(Cc3ccccc3)CC2)=NC1c1ccco1 (stereo unspecified) | . | i | 0.1 | 3.3 | 1.2
O=c1c(C/C=C/c2ccccc2)c(O)nc2n1CCCS2 | -23.8 | i | -9.3 | 5.3 | -1.7
CCC1(C)CC(=O)N(c2ccc(C(=O)O)c(O)c2)C1=O (stereo unspecified) | 0.9 | -113.8%* | -9.7 | -4.2 | 16.6
CCOC(=O)C1=C(C)N(CCCC(=O)O)C(=O)NC1C(CC)CC (stereo unspecified) | -57.6* | i | -3.3 | 0.6 | 5.1
N#C/C(=C\c1ccc(O)c([N+](=O)[O-])c1)C(=O)NCc1ccccc1 | -50.3* | i | 6.3 | 3.7 | -0.8
COc1ccc(C2C(C(=O)c3ccco3)=C(O)C(=O)N2CCc2ccccc2)cc1OC (stereo unspecified) | -4.1 | i | -0.5 | 1.3 | 2.2
O=C(NN1C(=O)/C(=C/C=C/c2ccco2)SC1=S)c1ccccc1O | -78.5* | i | ? | -23.8 | -72.3*
COc1cc(/C=N/N(C)C2=NS(=O)(=O)c3ccccc32)cc(OC)c1OC | 2.5 | i | -91.9* | -1.2 | -83.0*
COc1cc2[nH]c(=S)nc(NCCc3ccc(C)cc3)c2cc1OC | -18.5 | i | -86.8* | 2.8 | ?
Cc1ccc(C)c(OCc2cc(C(=O)N3CCc4sccc4C3)no2)c1 | 1.4 | i | -3.1 | 0.4 | 4.1
O=C(Oc1ccc(Cl)c2cccnc12)c1cccnc1 | -4.6 | i | -82.1* | -8.0 | -92.6*
O=S(=O)(NCC1CC1)c1cccc(S(=O)(=O)N2CCCC2)c1 | 4.0 | -111.5%* | -1.2 | -1.2 | 14.4
CC(=NNC(=S)N1CCN(c2ccccn2)CC1)c1nccs1 | 8.1 | i | -93.6* | 20.5 | -91.1*
Cc1ccc(N=Cc2cc(Br)cc(Cl)c2O)cc1 | -20.1 | i | 3.9 | -10.0 | -3.1
Cc1cc(C(=O)N/N=C/c2cc([N+](=O)[O-])ccc2O)c2ccccc2n1 | -7.0 | i | 18.7 | 5.8 | -92.1*
SMILES | PI5P4K alpha inh | pAkt inh | CtBP-E1A inh | PI4K2A inh | Six1-Eya2 blk
COc1ccc(NC(=O)N[C@@H](CCSC)C(=O)O)cc1Cl | 3.1 | -115.0%* | 6.5 | 2.2 | 6.3
Cc1cccc(NC(=O)CN2C(=O)S/C(=C\c3ccc(O)c([N+](=O)[O-])c3)C2=O)c1 | ? | i | -0.2 | 3.9 | -4.8
COc1ccc(NC(=O)c2sc(-c3ccccc3)nc2C)c(OC)c1 | -6.2 | i | 7.1 | -3.2 | 2.1
Cc1ccc(S(=O)(=O)N2CCOCC2)cc1NC(=O)COC(=O)CCn1c(C)csc1=O | -1.7 | i | 0.7 | 2.5 | 4.6
O=c1[nH]c(=O)c2[nH]c(=S)n(-c3ccccc3)c2[nH]1 | -55.9* | i | 1.5 | -8.5 | 3.7
COCCCNc1ncnc2sc3c(c12)CCC(C)C3 (stereo unspecified) | 2.6 | i | -3.9 | -0.1 | -1.9
CCOC(=O)C1=C(C)N=c2s/c(=C\c3ccc(O)c([N+](=O)[O-])c3)c(=O)n2C1c1ccccc1OC (stereo unspecified) | ? | i | -13.5 | 2.4 | 3.7
S=c1[nH]nc(-c2cc(-c3ccco3)[nH]n2)n1-c1ccccc1Cl | -56.6* | i | -9.4 | -4.0 | -9.5
CC(C)=CC(=O)Nc1ccc(Cl)cc1 | -7.7 | i | 4.0 | -4.7 | 6.7
CCC(C)NC(=O)c1ccccc1NC(=O)Nc1ccccc1 (stereo unspecified) | -5.1 | i | 3.8 | 5.5 | 0.5
COc1ccccc1N1CCN(/N=C/C=C/c2ccccc2[N+](=O)[O-])CC1 | -0.3 | i | -65.3* | 2.9 | ?
CNC(=S)N1CCN(C(=O)c2ccco2)CC1 | -3.5 | i | 5.8 | -1.9 | ?
COCCCNC(=O)C[C@H]1C[C@H](C(=O)N2CCOCC2)[C@@]2(C)c3[nH]c4cc(-c5ccco5)ccc4c3CCN2C1=O | 5.0 | i | 2.4 | -0.9 | -0.9
COCCCNC(=S)N/N=C/c1ccccc1O | 2.6 | i | . | -3.2 | -89.6*
CC(=NNC(=S)N1CCN(C2CCCCCC2)CC1)c1ccccn1 | -11.5 | i | -0.3 | 21.9 | -92.4*
O=C(c1ccc(S(=O)(=O)N2CCOCC2)cc1)N1CCN=C1SCc1cccnc1 | -2.6 | i | 4.2 | 6.0 | 2.4
COC(=O)c1ccccc1NC(=O)N1CCN(C(=O)c2ccco2)CC1 | -6.1 | i | -19.4 | 2.7 | -0.6
COc1cccc(-c2coc3cc4oc(=O)c(CCC(=O)O)c(C)c4cc23)c1 | 4.9 | i | -66.9* | 1.9 | -77.4*
C=C(C)CNC(=S)N/N=C(\C)c1ccc(-n2ccnc2)cc1 | -1.3 | i | -5.0 | -2.4 | -19.1
Cc1ccc(NC(=O)c2ccc(COc3ccccc3Cl)o2)cc1 | . | . | . | 2.9 | .
CCn1cc(CN2CCc3c([nH]c4ccccc34)C2c2cccc(OC)c2OC)c(C)n1 (stereo unspecified) | -7.2 | i | -0.3 | 0.9 | -10.0
O=C(Cc1ccc(Cl)cc1)Nc1ccc(N2CCCC2)cc1 | -7.4 | i | 2.0 | -8.5 | -7.8
Cc1cc(O)c(C=O)c2c1C(=O)Oc1c(CO)c(O)c3c(c1O2)C(O)OC3=O (stereo unspecified) | -84.0* | i | -4.4 | -84.8* | -80.1*
Cc1cc(/C=C2\C(=N)N3N=C(c4ccco4)SC3=NC2=O)c(C)n1Cc1ccccc1 | -61.8* | i | -10.1 | -14.0 | -17.1
CN(C)c1ccc(C#Cc2ccc3cc(CCO)oc(=O)c3c2)cc1 | -13.6 | i | . | -5.2 | -1.2
